# Several values for one entry are separate records, joined by “and”; a condition that tells them apart may be missing. Identical values can stand only once. More than one record can exist for a structure, and the calls need not agree. Activity calls are given as the source filed them. The calls were made as follows: active = hit-call score of the fitted dose curve at least 0.9, where 1 is the maximum; inactive = score below 0.9.
# Experiment: BSK_LPS_PGE2: BioMAP Diversity Plus: LPS Assay for Prostaglandin E2 (PGE2) Biomarker Activity (AID 2283082)
# Conditions: primary human HUVEC with PBMC; actives raise or lower the signal
# Experimental: BSK_LPS is a cell-based, multiplexed-readout assay that uses umbilical vein endothelium and peripheral blood mononuclear cells, a human vascular primary cell co-culture, with measurements taken at 24 hours after chemical dosing in a 96-well plate.BSK_LPS_PGE2 is an assay component measured in the BSK_LPS assay. It measures PGE2 antibody related to regulation of gene expression using ELISA technology.Data from the assay component BSK_LPS_PGE2 was analyzed into 1 assay endpoint. This assay endpoint, BSK_LPS_PGE2, was analyzed with bidirectional fitting relative to DMSO as the negative control and baseline of activity. Using a type of binding reporter, gain or loss-of-signal activity can be used to understand changes in the signaling as they relate to the gene PTGER2. Furthermore, this assay endpoint can be referred to as a primary readout, because this assay has produced multiple assay endpoints where this one serves a signaling function. To generalize the intended target to other relatable targets, this assay endpoint is annotated to the gpcr intended target family, where the subfamily is rhodopsin-like receptor.
# The levels of cell surface (or secreted, indicated by the prefix "s") biomarker endpoints were measured by ELISA. Overt cytotoxicity to cells in confluent adherent cultures (all systems other than the BT system) was assessed by measuring total protein levels using sulforhodamine B (SRB) staining in parallel cultures at the time of biomarker measurements, indicated as SRB endpoints. For proliferation assays for adherent cell types, individual cell types are cultured at sub-confluence and relative cell numbers quantified by SRB staining at time points optimized for each system (48 h: 3C and CASM3C systems; 72 h: BT and HDF3CGF systems; 96 h: SAg system). SRB was performed by staining cells with 0.1% SRB after fixation with 10% TCA and reading wells at 560 nm.Viability and proliferation of PBMC (T cells) was quantified by Alamar Blue reduction for the SAg and BT systems. For PBMC viability (referred to as PBMC Cytotoxicity within the assay endpoint names), cells were plated (75,000/well in a 96-well plate) and then chemical samples added for 1 h before addition of activators, SEB and TSST-1 (20 ng/mL final concentration each). Cells were incubated for 90 h. Then, Alamar Blue (20 uL/well) (Invitrogen, Cat DAL1100) was added for 6 h, and the plates were read with a fluorescence microplate reader at 546/580 nm (excitation/emission). For PBMC proliferation, cells were plated and activated as above but incubated for only 16 h prior to addition of Alamar Blue. Plates were read after 6 h.
Structure (SMILES),outcome,AC50
C[C@]12CCC(=O)C[C@@H]1CC[C@@H]1[C@@H]2CC[C@]2(C)[C@@H](O)CC[C@@H]12,inactive,–
CCCCC(CC)CO[N+](=O)[O-] (stereo not given),inactive,–
CC(=O)[O][Hg][c]1ccccc1,–,0.149 µM (active)
CC(C)(C)c1cc(O)ccc1O,–,5.94 µM (active)
O=C(O)C(F)(F)C(F)(F)C(F)(F)C(F)(F)C(F)(F)C(F)(F)C(F)(F)C(F)(F)C(F)(F)C(F)(F)F,inactive,22.3 µM (active)
O=[N+]([O-])c1ccc2c3c(cccc13)CC2,inactive,–
O=C(OC1CCCCC1)c1ccccc1C(=O)OC1CCCCC1,inactive,–
CC1(C)Cc2cccc(O)c2O1,–,4.31 µM (active)
CCC(C)(C)c1ccc(O)c(C(C)(C)CC)c1,inactive,–
COP(=S)(OC)Oc1ccc(S(=O)(=O)N(C)C)cc1,inactive,–
CCOP(=S)(OCC)SCSP(=S)(OCC)OCC,inactive,–
O=[N+]([O-])c1ccc(O)c([N+](=O)[O-])c1,inactive,–
Oc1cccc2cccnc12,–,11.4 µM (active)
CCN1CCC2(CC1)COc1cc3c(cc12)N(C(=O)c1ccc(-c2ccc(-c4nnc(C)o4)cc2C)cc1)CC3,inactive,–
CCNc1nc(NC(C)(C)C)nc(SC)n1,inactive,–
ClCC(Cl)CCl,inactive,–
Cc1ccccc1N,inactive,–
C=C(C)C(=O)[O][Sn]([CH2]CCC)([CH2]CCC)[CH2]CCC,inactive,–
C=CC(=O)OCCCCCC(C)C,inactive,–
C(=NC1CCCCC1)=NC1CCCCC1,inactive,–

Structure (SMILES),outcome,AC50
CC(=O)OC(c1ccccc1)C(Cl)(Cl)Cl (stereo not given),inactive,–
COc1cc(-c2ccc(N)c(OC)c2)ccc1N,–,3.63 µM (active) and 9 µM (active)
COP(=S)(OC)Oc1ccc(Sc2ccc(OP(=S)(OC)OC)cc2)cc1,–,9.58 µM (active)
O=C(O)C(Cl)(Cl)Cl,inactive,–
ClC(Cl)=C(Cl)C(Cl)=C(Cl)Cl,inactive,–
NC(=S)Nc1ccccc1,inactive,–
CCOP(=S)(OCC)SCCS(=O)(=O)CC,inactive,–
O=C(O)CCC(F)(C(F)(F)F)C(F)(F)F,inactive,–
CC12CC1(C)C(=O)N(c1cc(Cl)cc(Cl)c1)C2=O (stereo not given),inactive,–
COC(=O)c1sccc1S(=O)(=O)NC(=O)Nc1nc(C)nc(OC)n1,inactive,–
CCCCCCCCC(=O)NCc1ccc(O)c(OC)c1,–,12.8 µM (active)
O=C(Nc1ccc2[nH]ccc2c1)c1cc2cc(F)ccc2n1Cc1cccc(F)c1,–,20 µM (active)
CCOP(=S)(OCC)Oc1ccc(S(C)=O)cc1 (stereo not given),inactive,–
COC[C@H](C)N(C(=O)CCl)c1c(C)csc1C,inactive,–
COc1cc(OC)nc(NC(=O)NS(=O)(=O)c2ncccc2C(=O)N(C)C)n1,inactive,–
CCOP(=S)(OCC)Oc1nc(Cl)c(Cl)cc1Cl,inactive,–
OCc1ccco1,inactive,–
Nc1ncc([N+](=O)[O-])s1,inactive,–
CCSC(C)CC1CC(=O)C(C(CC)=NOC/C=C/Cl)=C(O)C1 (stereo not given),inactive,–

# — PubChem BioAssay (EPA / NIEHS)
